# Records with an inconclusive call do not appear. Calls of active or inactive are those of the source. The calls were made as follows, unless noted: active = hit-call score of the fitted dose curve at least 0.9, where 1 is the maximum; inactive = score below 0.9.
# Experiments:
# [1] = read-out: E-selectin (Homo sapiens) (UniProt P16581); assay: BSK_3C_Eselectin: BioMAP Diversity Plus: 3C Assay for Eselectin Biomarker Activity (AID 2283015); settings: primary human endothelial cells (HUVEC); actives raise or lower the signal;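 as to outcome: cell surface E-selectin protein quantified by ELISA 24 h after dosing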
# In short: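 Primary human umbilical vein endothelial cells (3C system), read 24 h after compound addition; E-selectin measured by ELISA. Bidirectional curve fitting against DMSO baseline; cytotoxicity by parallel SRB total-protein staining.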
# [2] = read-out: Interleukin-1 alpha (IL1a), IL1A (gene 3552); assay: BSK_BE3C_IL1a: BioMAP Diversity Plus: BE3C Assay for Interleukin-1 alpha (IL1a) Biomarker Activity (AID 2283016); settings: primary human bronchial epithelial cells; actives raise or lower the signal
# In short: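 Human primary bronchial epithelial cells (BE3C system) were dosed with compound and IL-1a measured by ELISA 24 h later. Activity was fitted bidirectionally against DMSO baseline; cytotoxicity was tracked in parallel cultures by SRB total-protein staining.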
# [3] = read-out: Monocyte Chemoattractant Protein-1 (MCP1), CCL2 (gene 6347); assay: BSK_3C_MCP1: BioMAP Diversity Plus: 3C Assay for Monocyte Chemoattractant Protein-1 (MCP1) Biomarker Activity (AID 2283017); settings: primary human endothelial cells (HUVEC); actives raise or lower the signal
# In short: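 Human umbilical vein endothelial cells (3C system) exposed to chemicals for 24 h; MCP-1 quantified by ELISA against the DMSO baseline with bidirectional fitting, and parallel SRB staining used to assess cytotoxicity.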
# [4] = read-out: Monocyte Chemoattractant Protein-1 (MCP1), CCL2 (gene 6347); assay: BSK_4H_MCP1: BioMAP Diversity Plus: 4H Assay for Monocyte Chemoattractant Protein-1 (MCP1) Biomarker Activity (AID 2283018); settings: primary human endothelial cells (HUVEC); actives raise or lower the signal
# In short: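 Human umbilical vein endothelial cells (4H system) dosed with chemical; MCP-1 measured by ELISA 24 h after dosing. Bidirectional curve fitting against DMSO negative control as baseline; parallel SRB total-protein staining tracks overt cytotoxicity.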
# [5] = read-out: Human Leukocyte Antigen - DR isotype (HLADR), HLA-DRA (gene 3122); assay: BSK_3C_HLADR: BioMAP Diversity Plus: 3C Assay for Human Leukocyte Antigen - DR isotype (HLADR) Biomarker Activity (AID 2283019); settings: primary human endothelial cells (HUVEC); actives raise or lower the signal;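 as to outcome: ELISA of cell-surface HLA-DR on HUVEC 24 h after dosing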
# In short: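 HUVEC monoculture, HLA-DR measured by ELISA 24 h after chemical dosing. Fitted bidirectionally against DMSO baseline; parallel SRB staining assessed cytotoxicity, with 3C proliferation read by SRB at 48 h.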
# [6] = read-out: Interleukin-8 (IL8), CXCL8 (gene 3576); assay: BSK_3C_IL8: BioMAP Diversity Plus: 3C Assay for Interleukin-8 (IL8) Biomarker Activity (AID 2283020); settings: primary human endothelial cells (HUVEC); actives raise or lower the signal
# In short: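 Primary human umbilical vein endothelial cells (3C system) were exposed to test chemical for 24 h, then IL-8 was quantified by ELISA. Responses were fitted bidirectionally against DMSO vehicle as baseline.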
# [7] = molecular target: Retinoic acid receptor RXR-alpha (Homo sapiens) (UniProt P19793); assay: ATG_RXRa_TRANS: Attagene TRANS-FACTORIAL HepG2 Assay for human Retinoid X Receptor alpha (RXRa) (AID 2283012; active = hit-call score of the fitted dose curve at least 0.9, where 1 is the maximum)
# In short: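 HepG2 cells transiently transfected with multiplexed GAL4-UAS reporter units and chimeric NR-GAL4 fusions, dosed 24 h. Reporter mRNA measured by RT-PCR, FAM labelling, HpaI digestion and capillary electrophoresis; gain-of-signal fitted relative to DMSO baseline.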
# [8] = molecular target: human Retinoid X Receptor beta (RXRb), RXRB (gene 6257) (UniProt P28702); assay: ATG_RXRb_TRANS: Attagene TRANS-FACTORIAL HepG2 Assay for human Retinoid X Receptor beta (RXRb) (AID 2283013; active = hit-call score of the fitted dose curve at least 0.9, where 1 is the maximum)
# In short: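 HepG2 cells transiently transfected with multiplexed reporter units driven by GAL4-UAS and exogenous chimeric NR-Gal4 proteins; treated 24 h. Reporter mRNA measured by RT-PCR, 6-FAM labelling and capillary electrophoresis; gain-of-signal fitted versus DMSO baseline.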
# [9] = molecular target: human Thyroid Receptor alpha (THRa1), THRA (gene 7067) (UniProt P10827); assay: ATG_THRa1_TRANS: Attagene TRANS-FACTORIAL HepG2 Assay for human Thyroid Receptor alpha (THRa1) (AID 2283014; active = hit-call score of the fitted dose curve at least 0.9, where 1 is the maximum)
# In short: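 HepG2 cells transiently transfected with chimeric NR-Gal4 and GAL4-UAS reporter units, dosed 24 h. Reporter mRNA quantified by RT-PCR, fluorescent labeling, HpaI digestion and capillary electrophoresis; gain-of-signal fit versus DMSO.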
# [10] = molecular target: human RAR-related Orphan Receptor gamma (RORg), RORC (gene 6097) (UniProt P51449); assay: ATG_RORg_TRANS: Attagene TRANS-FACTORIAL HepG2 Assay for human RAR-related Orphan Receptor gamma (RORg) (AID 2283011; active = hit-call score of the fitted dose curve at least 0.9, where 1 is the maximum)
# In short: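 HepG2 cells transiently transfected with GAL4-UAS reporter units and chimeric RORg-Gal4 construct; after 24 h chemical exposure, reporter mRNA measured by RT-PCR with fluorescent capillary electrophoresis, gain of signal fitted against DMSO.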
# Sequence of Retinoic acid receptor RXR-alpha (Homo sapiens) (P19793 whole entry, looked up, the tested form may be a part): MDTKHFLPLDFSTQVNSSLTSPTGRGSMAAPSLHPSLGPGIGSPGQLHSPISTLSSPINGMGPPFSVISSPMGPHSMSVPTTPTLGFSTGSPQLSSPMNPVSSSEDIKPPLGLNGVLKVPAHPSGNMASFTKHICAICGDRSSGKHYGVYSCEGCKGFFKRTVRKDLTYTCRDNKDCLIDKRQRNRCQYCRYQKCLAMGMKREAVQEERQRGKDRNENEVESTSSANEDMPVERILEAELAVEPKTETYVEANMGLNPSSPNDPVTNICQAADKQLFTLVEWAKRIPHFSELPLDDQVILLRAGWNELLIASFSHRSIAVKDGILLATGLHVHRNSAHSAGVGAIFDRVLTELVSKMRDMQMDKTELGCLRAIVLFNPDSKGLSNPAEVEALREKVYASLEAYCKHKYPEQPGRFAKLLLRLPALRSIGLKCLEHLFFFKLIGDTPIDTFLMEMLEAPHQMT
# Sequence of E-selectin (Homo sapiens) (P16581 whole entry, looked up): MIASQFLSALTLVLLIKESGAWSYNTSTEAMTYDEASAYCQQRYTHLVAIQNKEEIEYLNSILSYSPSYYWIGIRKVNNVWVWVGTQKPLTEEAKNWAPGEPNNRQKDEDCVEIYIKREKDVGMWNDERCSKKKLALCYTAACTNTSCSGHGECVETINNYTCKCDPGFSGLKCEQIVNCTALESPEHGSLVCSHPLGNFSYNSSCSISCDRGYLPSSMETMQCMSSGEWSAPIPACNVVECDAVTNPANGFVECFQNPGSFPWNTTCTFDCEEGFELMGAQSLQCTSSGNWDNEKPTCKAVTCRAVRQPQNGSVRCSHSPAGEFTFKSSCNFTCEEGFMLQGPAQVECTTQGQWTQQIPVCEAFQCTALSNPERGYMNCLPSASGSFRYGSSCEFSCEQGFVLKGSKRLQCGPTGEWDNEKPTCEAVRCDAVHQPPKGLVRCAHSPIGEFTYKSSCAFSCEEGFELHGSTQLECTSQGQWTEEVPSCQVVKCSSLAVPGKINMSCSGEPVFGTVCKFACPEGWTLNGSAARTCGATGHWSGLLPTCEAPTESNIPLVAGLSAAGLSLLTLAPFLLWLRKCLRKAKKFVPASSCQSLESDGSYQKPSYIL
# Sequence of human Retinoid X Receptor beta (RXRb), RXRB (gene 6257) (P28702 whole entry, looked up, the tested form may be a part): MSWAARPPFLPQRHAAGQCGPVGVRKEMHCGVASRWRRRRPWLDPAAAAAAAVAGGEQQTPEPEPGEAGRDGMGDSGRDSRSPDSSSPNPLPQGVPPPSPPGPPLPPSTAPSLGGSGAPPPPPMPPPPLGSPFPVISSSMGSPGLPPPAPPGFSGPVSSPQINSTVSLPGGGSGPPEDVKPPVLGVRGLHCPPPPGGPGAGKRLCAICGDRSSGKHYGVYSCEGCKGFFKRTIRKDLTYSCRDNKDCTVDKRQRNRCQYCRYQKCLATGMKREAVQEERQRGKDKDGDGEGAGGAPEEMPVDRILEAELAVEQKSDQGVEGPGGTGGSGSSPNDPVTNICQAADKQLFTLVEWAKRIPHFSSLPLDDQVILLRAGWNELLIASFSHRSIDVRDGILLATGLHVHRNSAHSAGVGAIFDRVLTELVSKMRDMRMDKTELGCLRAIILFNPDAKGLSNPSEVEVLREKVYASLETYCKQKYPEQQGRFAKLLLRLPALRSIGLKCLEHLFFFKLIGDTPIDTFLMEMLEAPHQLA
# Sequence of human Thyroid Receptor alpha (THRa1), THRA (gene 7067) (P10827 whole entry, looked up, the tested form may be a part): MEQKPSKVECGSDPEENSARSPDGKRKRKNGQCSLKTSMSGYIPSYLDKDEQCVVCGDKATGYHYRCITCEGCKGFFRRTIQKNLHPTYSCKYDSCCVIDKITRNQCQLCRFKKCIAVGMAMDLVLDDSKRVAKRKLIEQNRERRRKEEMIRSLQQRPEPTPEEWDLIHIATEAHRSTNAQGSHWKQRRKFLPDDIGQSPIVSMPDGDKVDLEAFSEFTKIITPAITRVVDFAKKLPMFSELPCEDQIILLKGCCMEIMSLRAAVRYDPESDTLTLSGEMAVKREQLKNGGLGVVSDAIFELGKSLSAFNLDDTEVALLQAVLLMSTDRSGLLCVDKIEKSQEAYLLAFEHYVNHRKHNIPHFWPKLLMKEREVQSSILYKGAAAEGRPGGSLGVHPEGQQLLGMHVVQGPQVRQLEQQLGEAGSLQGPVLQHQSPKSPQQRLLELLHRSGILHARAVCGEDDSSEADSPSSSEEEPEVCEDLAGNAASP
# Sequence of human RAR-related Orphan Receptor gamma (RORg), RORC (gene 6097) (P51449 whole entry, looked up, the tested form may be a part): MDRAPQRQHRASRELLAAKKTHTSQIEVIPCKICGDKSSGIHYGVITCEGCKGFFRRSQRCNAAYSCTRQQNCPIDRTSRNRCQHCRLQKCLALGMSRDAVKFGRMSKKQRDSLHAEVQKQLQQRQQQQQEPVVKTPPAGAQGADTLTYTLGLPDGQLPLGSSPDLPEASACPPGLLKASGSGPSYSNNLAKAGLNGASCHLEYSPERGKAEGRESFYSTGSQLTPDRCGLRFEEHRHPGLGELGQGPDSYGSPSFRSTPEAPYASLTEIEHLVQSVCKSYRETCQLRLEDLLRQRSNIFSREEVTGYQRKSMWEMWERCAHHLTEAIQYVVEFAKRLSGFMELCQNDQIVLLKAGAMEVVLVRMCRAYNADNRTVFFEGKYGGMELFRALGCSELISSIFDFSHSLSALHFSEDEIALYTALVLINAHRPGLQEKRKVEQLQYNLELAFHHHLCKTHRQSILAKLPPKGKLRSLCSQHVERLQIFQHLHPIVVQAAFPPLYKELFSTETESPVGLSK
smiles,measurement,setting,value
Cc1ccc(N=CN(C)C=Nc2ccc(C)cc2C)c(C)c1,AC50,[1],33 µM (active)
same,AC50,[2],35.1 µM (active)
same,AC50,[3],36 µM (active)
same,AC50,[4],31.4 µM (active)
same,AC50,[5],33 µM (active)
same,AC50,[6],31.6 µM (active)
COc1cc(Cl)c(OC)cc1Cl,outcome,[7],inactive
same,outcome,[8],inactive
same,outcome,[9],inactive
same,outcome,[1],inactive
same,outcome,[2],inactive
same,outcome,[3],inactive
same,outcome,[4],inactive
same,outcome,[5],inactive
same,outcome,[6],inactive
COc1ccc(-c2ccccc2)cc1NNC(=O)OC(C)C,outcome,[7],inactive
same,outcome,[8],inactive
same,outcome,[1],inactive
same,outcome,[2],inactive
same,outcome,[3],inactive
same,outcome,[4],inactive
same,outcome,[5],inactive
same,outcome,[6],inactive
Cc1cc(C)nc(Nc2ccccc2)n1,outcome,[7],inactive
same,outcome,[8],inactive
same,outcome,[9],inactive
same,outcome,[1],inactive
same,outcome,[3],inactive
same,outcome,[4],inactive
same,AC50,[5],16.6 µM (active)
same,outcome,[6],inactive
C=CCOC(=O)C(C)(C)OC(=O)c1cc(-n2c(=O)cc(C(F)(F)F)n(C)c2=O)ccc1Cl,outcome,[7],inactive
same,outcome,[9],inactive
same,outcome,[1],inactive
same,outcome,[3],inactive
same,outcome,[4],inactive
same,AC50,[5],14.7 µM (active)
same,outcome,[6],inactive
CC(C)=CC1C(C(=O)OCc2coc(Cc3ccccc3)c2)C1(C)C (stereo unspecified),outcome,[7],inactive
same,outcome,[8],inactive
same,outcome,[9],inactive
same,AC50,[1],8.92 µM (active)
same,AC50,[3],10.4 µM (active)
same,outcome,[4],inactive
same,AC50,[5],7.53 µM (active)
same,AC50,[6],9.03 µM (active)
CC(C)(C)C(=O)C(Oc1ccc(Cl)cc1)n1cncn1 (stereo unspecified),outcome,[7],inactive
same,outcome,[8],inactive
same,outcome,[9],inactive
same,outcome,[1],inactive
same,outcome,[2],inactive
same,outcome,[3],inactive
same,outcome,[4],inactive
same,AC50,[5],31.4 µM (active)
same,outcome,[6],inactive
Nc1cnn(-c2ccccc2)c(=O)c1Cl,outcome,[7],inactive
same,outcome,[9],inactive
same,outcome,[1],inactive
same,outcome,[2],inactive
same,outcome,[3],inactive
same,outcome,[4],inactive
same,outcome,[5],inactive
same,outcome,[6],inactive
CC1(C)CCC(=Cc2ccc(Cl)cc2)C1(O)Cn1cncn1 (stereo unspecified),outcome,[7],inactive
same,outcome,[8],inactive
same,outcome,[1],inactive
same,outcome,[2],inactive
same,outcome,[3],inactive
same,outcome,[4],inactive
same,AC50,[5],5.3 µM (active)
same,outcome,[6],inactive
COC(=O)NC(=S)Nc1ccccc1NC(=S)NC(=O)OC,outcome,[7],inactive
same,outcome,[9],inactive
same,AC50,[1],5.15 µM (active)
same,outcome,[2],inactive
same,outcome,[3],inactive
same,AC50,[4],5.32 µM (active)
same,AC50,[5],14.2 µM (active)
same,outcome,[6],inactive
COCc1cnc(C2=NC(C)(C(C)C)C(=O)N2)c(C(=O)O)c1 (stereo unspecified),outcome,[7],inactive
same,outcome,[8],inactive
same,outcome,[9],inactive
same,outcome,[1],inactive
same,outcome,[2],inactive
same,outcome,[3],inactive
same,outcome,[4],inactive
same,outcome,[5],inactive
same,outcome,[6],inactive
CC(C)Nc1nc(Cl)nc(NC(C)C)n1,outcome,[7],inactive
same,outcome,[8],inactive
same,outcome,[9],inactive
same,outcome,[1],inactive
same,outcome,[2],inactive
same,outcome,[3],inactive
same,outcome,[4],inactive
same,outcome,[5],inactive
same,outcome,[6],inactive
COC(=O)c1c(C(F)F)nc(C(F)(F)F)c(C2=NCCS2)c1CC(C)C,outcome,[7],inactive
same,outcome,[8],inactive
same,outcome,[1],inactive
same,outcome,[2],inactive
same,outcome,[3],inactive
same,AC50,[4],17.6 µM (active)
same,AC50,[5],25.2 µM (active)
same,outcome,[6],inactive
O=C1C2CC=CCC2C(=O)N1SC(Cl)(Cl)Cl (stereo unspecified),outcome,[7],inactive
same,outcome,[8],inactive
same,outcome,[9],inactive
same,outcome,[1],inactive
same,outcome,[3],inactive
same,outcome,[4],inactive
same,AC50,[5],36.7 µM (active)
same,outcome,[6],inactive
O=C(O)c1c(Cl)ccc2cc(Cl)cnc12,outcome,[9],inactive
same,outcome,[1],inactive
same,outcome,[2],inactive
same,outcome,[3],inactive
same,outcome,[4],inactive
same,outcome,[5],inactive
same,outcome,[6],inactive
CCCC(=NOCC)C1=C(O)CC(CC(C)SCC)CC1=O (stereo unspecified),outcome,[7],inactive
same,outcome,[1],inactive
same,outcome,[3],inactive
same,outcome,[4],inactive
same,outcome,[5],inactive
same,outcome,[6],inactive
Nc1c(Cl)c(F)nc(OCC(=O)O)c1Cl,outcome,[7],inactive
same,outcome,[8],inactive
same,outcome,[1],inactive
same,outcome,[3],inactive
same,outcome,[4],inactive
same,outcome,[5],inactive
same,outcome,[6],inactive
COP(=S)(OC)Oc1ccc([N+](=O)[O-])c(C)c1,outcome,[8],inactive
same,outcome,[9],inactive
same,outcome,[1],inactive
same,AC50,[3],30.8 µM (active)
same,outcome,[4],inactive
same,AC50,[5],20 µM (active)
same,outcome,[6],inactive
COC(=O)NS(=O)(=O)c1ccc(N)cc1,outcome,[10],inactive
same,outcome,[1],inactive
same,outcome,[3],inactive
same,outcome,[4],inactive
same,outcome,[5],inactive
same,outcome,[6],inactive

# From PubChem BioAssay (EPA / NIEHS)
